Data published in PubChem BioAssay (NCI).
This is part of a sample that, as a whole, favours compounds with a hit. Of some 83,000 tested, about 20% had one in any assay.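 Growth was measured after 48 h exposure to one concentration of compound in 96-well plates. Values under 10 count as active.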 Calls of active or inactive are those of the source.

Key:
Assay in all cases: NCI-60 one-dose screen, 48 h (100 = growth as untreated, 0 = no growth, -100 = all killed)
HCT-15 colon = conditions: 10 µM unless noted
HT29 colon = conditions: 10 µM unless noted
SNB-75 CNS = conditions: 10 µM unless noted
SNB-19 CNS = conditions: 10 µM unless noted
U251 CNS = conditions: 10 µM unless noted
PC-3 prostate = conditions: 10 µM unless noted
SK-MEL-5 melanoma = conditions: 10 µM unless noted
UACC-62 melanoma = conditions: 10 µM unless noted
LOX IMVI melanoma = conditions: 10 µM
SK-MEL-28 melanoma = conditions: 10 µM unless noted
SK-MEL-2 melanoma = conditions: 10 µM unless noted
EKVX NSCLC = conditions: 10 µM unless noted
SN12C renal = conditions: 10 µM unless noted
TK-10 renal = conditions: 10 µM unless noted
ACHN renal = conditions: 10 µM unless noted
CAKI-1 renal = conditions: 10 µM unless noted
A498 renal = conditions: 10 µM unless noted
CCRF-CEM leukemia = conditions: 10 µM unless noted
MOLT-4 leukemia = conditions: 10 µM unless noted
UO-31 renal = conditions: 10 µM unless noted

Measured: growth

CCOc1ccc(NC(=S)N2CCC(CCCC3CCN(C(=S)Nc4ccc(OCC)cc4)CC3)CC2)cc1
inactive: HCT-15 colon 84% | HT29 colon 87.7% | SNB-75 CNS 80.3% | SNB-19 CNS 96% | U251 CNS 95.1% | PC-3 prostate 99% | SK-MEL-5 melanoma 42.2% | UACC-62 melanoma 83.7% | LOX IMVI melanoma 95.5% | SK-MEL-28 melanoma 94.9% | SK-MEL-2 melanoma 104% | EKVX NSCLC 60.5% | SN12C renal 95.9% | TK-10 renal 96.9% | ACHN renal 82.8% | CAKI-1 renal 69.7% | A498 renal 79% | CCRF-CEM leukemia 81.6%

COC(=O)c1ccccc1C(=O)c1c(C)cc(C)cc1C
inactive: HCT-15 colon 101% | HT29 colon 93.8% | SNB-75 CNS 96.5% | SNB-19 CNS 103% | U251 CNS 91.2% | PC-3 prostate 90% | SK-MEL-5 melanoma 101% | UACC-62 melanoma 92.5% | LOX IMVI melanoma 102% | SK-MEL-28 melanoma 94.9% | SK-MEL-2 melanoma 94% | EKVX NSCLC 109% | SN12C renal 99.9% | TK-10 renal 88.3% | ACHN renal 101% | A498 renal 88.9% | CCRF-CEM leukemia 99.2% | MOLT-4 leukemia 87.9%

CC12CCC3c4ccc(O)cc4CCC3C1CCC2=O (centres undefined)
inactive: HCT-15 colon 101% | HT29 colon 96.4% | SNB-75 CNS 93.4% | SNB-19 CNS 98.2% | U251 CNS 101% | PC-3 prostate 85.3% | SK-MEL-5 melanoma 101% | UACC-62 melanoma 94.6% | LOX IMVI melanoma 103% | SK-MEL-28 melanoma 106% | SK-MEL-2 melanoma 98.7% | EKVX NSCLC 83.8% | SN12C renal 96.2% | TK-10 renal 91.1% | ACHN renal 103% | CAKI-1 renal 102% | CCRF-CEM leukemia 93.7% | MOLT-4 leukemia 81.1%

N#C/C(=C\c1ccc2c(c1)OCO2)c1ccccc1
inactive: HCT-15 colon 49.4% | HT29 colon 35.5% | SNB-75 CNS 76.2% | SNB-19 CNS 86.4% | U251 CNS 55% | PC-3 prostate 84.8% | SK-MEL-5 melanoma 54.6% | UACC-62 melanoma 69.7% | LOX IMVI melanoma 78.3% | SK-MEL-28 melanoma 87.7% | SK-MEL-2 melanoma 76.5% | EKVX NSCLC 80.9% | SN12C renal 89.3% | UO-31 renal 76.7% | ACHN renal 93.6% | A498 renal 62.7% | CCRF-CEM leukemia 75.3% | MOLT-4 leukemia 57.8%

CCOC(=O)N[C@H]1CCc2cc(OC)c(OC)c(OC)c2-c2ccc(SC)c(=O)cc21
active: HCT-15 colon 7.82% | HT29 colon 7.57% | SK-MEL-5 melanoma -51.3% | MOLT-4 leukemia 9.15%
inactive: SNB-75 CNS 44.3% | SNB-19 CNS 30.8% | U251 CNS 17.1% | PC-3 prostate 27.7% | UACC-62 melanoma 39.9% | LOX IMVI melanoma 22.4% | SK-MEL-28 melanoma 60.1% | SK-MEL-2 melanoma 32.2% | EKVX NSCLC 31.6% | SN12C renal 26.8% | UO-31 renal 47% | TK-10 renal 43.7% | CAKI-1 renal 19.7% | CCRF-CEM leukemia 21.9%

O=CNCCc1ccccc1
inactive: HCT-15 colon 109% | HT29 colon 98.3% | SNB-75 CNS 82.9% | SNB-19 CNS 98.4% | U251 CNS 99.4% | PC-3 prostate 91.4% | SK-MEL-5 melanoma 107% | UACC-62 melanoma 96.8% | LOX IMVI melanoma 109% | SK-MEL-28 melanoma 113% | SK-MEL-2 melanoma 105% | EKVX NSCLC 97.3% | SN12C renal 90% | TK-10 renal 92.4% | CAKI-1 renal 93.8% | A498 renal 111% | CCRF-CEM leukemia 103% | MOLT-4 leukemia 96.8%

CC(=O)NNC(=S)N/C=C/c1c(C)ccc([N+](=O)[O-])c1[N+](=O)[O-]
inactive: HCT-15 colon 96.5% | HT29 colon 105% | SNB-75 CNS 88.5% | SNB-19 CNS 113% | U251 CNS 112% | PC-3 prostate 97.2% | SK-MEL-5 melanoma 105% | UACC-62 melanoma 98.5% | LOX IMVI melanoma 96% | SK-MEL-28 melanoma 101% | SK-MEL-2 melanoma 92.3% | EKVX NSCLC 99.3% | SN12C renal 96.2% | TK-10 renal 118% | CAKI-1 renal 98.8% | A498 renal 105% | CCRF-CEM leukemia 99.9% | MOLT-4 leukemia 95.5%

O=C(CCCl)OCCOc1ccccc1
inactive: HCT-15 colon 105% | HT29 colon 102% | SNB-75 CNS 96.1% | SNB-19 CNS 108% | U251 CNS 99.9% | PC-3 prostate 95.9% | SK-MEL-5 melanoma 108% | UACC-62 melanoma 108% | LOX IMVI melanoma 96.6% | SK-MEL-28 melanoma 107% | SK-MEL-2 melanoma 104% | EKVX NSCLC 109% | SN12C renal 104% | TK-10 renal 100% | ACHN renal 106% | CAKI-1 renal 102% | A498 renal 89% | MOLT-4 leukemia 92.1%

CSc1nc2[nH]ncc2c(=O)[nH]1
inactive: HCT-15 colon 99.7% | HT29 colon 107% | SNB-75 CNS 103% | SNB-19 CNS 103% | U251 CNS 103% | PC-3 prostate 107% | SK-MEL-5 melanoma 92.8% | UACC-62 melanoma 107% | LOX IMVI melanoma 97.2% | SK-MEL-28 melanoma 106% | SK-MEL-2 melanoma 111% | SN12C renal 101% | UO-31 renal 101% | TK-10 renal 104% | ACHN renal 110% | CAKI-1 renal 103% | A498 renal 75.4% | CCRF-CEM leukemia 118% | MOLT-4 leukemia 110%

O=C(O)c1ccc(OCc2ccccc2)cc1
inactive: HCT-15 colon 109% | HT29 colon 100% | SNB-75 CNS 87.8% | SNB-19 CNS 95% | U251 CNS 93.7% | PC-3 prostate 90.4% | SK-MEL-5 melanoma 96.2% | UACC-62 melanoma 95.6% | LOX IMVI melanoma 98.3% | SK-MEL-28 melanoma 101% | SK-MEL-2 melanoma 101% | EKVX NSCLC 110% | SN12C renal 98.2% | UO-31 renal 89.6% | TK-10 renal 96.7% | CAKI-1 renal 92.7% | MOLT-4 leukemia 98%

Cc1ccc[n+](CCC(N)=O)c1
inactive: HCT-15 colon 111% | HT29 colon 98.1% | SNB-75 CNS 87% | SNB-19 CNS 104% | U251 CNS 87.4% | PC-3 prostate 86.1% | SK-MEL-5 melanoma 102% | UACC-62 melanoma 101% | LOX IMVI melanoma 82% | SK-MEL-28 melanoma 99.9% | SK-MEL-2 melanoma 97.7% | EKVX NSCLC 90.2% | SN12C renal 92% | UO-31 renal 85.9% | TK-10 renal 94.9% | CAKI-1 renal 91.6% | MOLT-4 leukemia 90.9%

O=[N+]([O-])c1ccc(-c2nc(N(CCO)CCO)c3ccccc3n2)o1
active: HCT-15 colon -3.11% | HT29 colon -27.7% | SNB-75 CNS -91.7% | SNB-19 CNS -0.996% | U251 CNS 7.6% | PC-3 prostate -0.975% | SK-MEL-5 melanoma -99% | UACC-62 melanoma -71.6% | LOX IMVI melanoma -65.6% | SK-MEL-28 melanoma -64.8% | SK-MEL-2 melanoma -62.7% | EKVX NSCLC -32.4% | SN12C renal 4.44% | TK-10 renal -14.1% | ACHN renal -14.5% | CAKI-1 renal -28.2% | A498 renal -77.1%
inactive: CCRF-CEM leukemia 21.1% | MOLT-4 leukemia 12.5%

ClCC(Cl)[C@@H]1CC2C=CC1C2 (some centres undefined)
inactive: HCT-15 colon 109% | HT29 colon 107% | SNB-75 CNS 93.6% | SNB-19 CNS 104% | U251 CNS 99.5% | PC-3 prostate 102% | SK-MEL-5 melanoma 99.1% | UACC-62 melanoma 98.7% | LOX IMVI melanoma 97.7% | SK-MEL-28 melanoma 106% | SK-MEL-2 melanoma 112% | EKVX NSCLC 98.3% | SN12C renal 102% | TK-10 renal 114% | CAKI-1 renal 100% | A498 renal 80.2% | MOLT-4 leukemia 114%

CCOC(=O)Nc1nccs1
inactive: HCT-15 colon 104% | HT29 colon 100% | SNB-75 CNS 111% | SNB-19 CNS 111% | U251 CNS 98.9% | PC-3 prostate 97.7% | SK-MEL-5 melanoma 99.5% | UACC-62 melanoma 99.7% | LOX IMVI melanoma 103% | SK-MEL-28 melanoma 111% | SK-MEL-2 melanoma 111% | EKVX NSCLC 99.4% | SN12C renal 97.8% | TK-10 renal 104% | ACHN renal 104% | A498 renal 99.9% | MOLT-4 leukemia 110%

COC1OC(COC(C)=O)C(OC(C)=O)C(OC(C)=O)C1OC(C)=O (centres undefined)
inactive: HCT-15 colon 97.2% | HT29 colon 95.5% | SNB-75 CNS 95.7% | SNB-19 CNS 102% | U251 CNS 102% | PC-3 prostate 87.2% | SK-MEL-5 melanoma 117% | UACC-62 melanoma 86.5% | LOX IMVI melanoma 98.5% | SK-MEL-28 melanoma 94.2% | SK-MEL-2 melanoma 101% | EKVX NSCLC 93% | SN12C renal 101% | UO-31 renal 99.3% | TK-10 renal 104% | A498 renal 88.8% | MOLT-4 leukemia 96.3%

O=S(=O)(O)c1ccc(O)c(C2CCCCC2)c1
inactive: HCT-15 colon 96.6% | HT29 colon 98.6% | SNB-75 CNS 77.2% | SNB-19 CNS 104% | U251 CNS 96.6% | PC-3 prostate 98.5% | SK-MEL-5 melanoma 101% | UACC-62 melanoma 109% | LOX IMVI melanoma 105% | SK-MEL-28 melanoma 110% | SK-MEL-2 melanoma 102% | SN12C renal 105% | UO-31 renal 91% | TK-10 renal 95% | ACHN renal 105% | CAKI-1 renal 94.4% | A498 renal 66.3% | CCRF-CEM leukemia 110% | MOLT-4 leukemia 99.9%

CC(C)(N)CO[C@H]1C[C@H]2CC[C@@]1(C)C2(C)C
inactive: HCT-15 colon 90.7% | HT29 colon 101% | SNB-75 CNS 89.3% | SNB-19 CNS 103% | U251 CNS 96.6% | PC-3 prostate 88.8% | SK-MEL-5 melanoma 86.1% | UACC-62 melanoma 101% | LOX IMVI melanoma 98.6% | SK-MEL-28 melanoma 94.7% | SK-MEL-2 melanoma 108% | SN12C renal 100% | UO-31 renal 91.8% | TK-10 renal 105% | ACHN renal 100% | CAKI-1 renal 97% | A498 renal 81.7% | CCRF-CEM leukemia 105% | MOLT-4 leukemia 107%

CC(=O)NC(O)C(Cl)Cl (centres undefined)
inactive: HCT-15 colon 102% | HT29 colon 105% | SNB-75 CNS 103% | SNB-19 CNS 106% | U251 CNS 91.4% | PC-3 prostate 96.4% | SK-MEL-5 melanoma 102% | UACC-62 melanoma 106% | LOX IMVI melanoma 87.8% | SK-MEL-28 melanoma 103% | SK-MEL-2 melanoma 100% | SN12C renal 110% | UO-31 renal 92.8% | TK-10 renal 97.3% | ACHN renal 105% | CAKI-1 renal 92.3% | A498 renal 94.3% | CCRF-CEM leukemia 99.4% | MOLT-4 leukemia 104%
